HIF-2a block – blocks HIF-2a reporter activity; inhibition, % at 18.8 µM; AID 624352; 360,000 tested, 0.72% active; 786-0 RCC cells HIF-2a reporter, luciferase luminescence, overnight;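 active means inhibition of the luminescence signal of 40% or more relative to plate controls, in a single-dose primary screen at 18.75 µM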
TROY NFkB inh – TROY signaling inhibition; Q293 LMP1-TROYcd NF-kB luciferase reporter, 4 h; inhibition, % at 10 µM; 360,000 tested, 0.98% active; AID 1347056;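 active means compounds whose plate-normalised and pattern-corrected inhibition of the luciferase reporter signal at the single screening dose is 50% or more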
TWEAK Fn14 block – inhibitors of TWEAK-Fn14 interaction signaling; TWEAK-stimulated Fn14 reporter cells, luciferase luminescence, 8 h; inhibition, % at 10 µM; 360,000 tested, 2% active; AID 1159606; in the data active means inhibition above about 50%
CF NFkB block – inhibitors of cystic fibrosis induced NF-kB; KKLEB NF-kB-GFP reporter, PAF-induced, GFP fluorescence overnight; inhibition, % at 5 µM; 360,000 tested, 0.86% active;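 active means at least 50% inhibition at 5 µM, scaled per plate between neutral and stimulator controls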;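 further: PAF is a Pseudomonas aeruginosa culture filtrate used as stimulus; plate controls were PAF-stimulated DMSO wells for no effect and unstimulated DMSO wells for full effect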
Peg3 prom inh – Peg3 promoter activity inhibition; HeLa PEG-Prom luciferase reporter, luminescence, overnight; inhibition, % at 20 µM; 360,000 tested, 1.7% active; AID 588405;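 active means inhibition of at least 50% at 20 µM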
KKLEB tox – CF airway cell cytotoxicity counter-screen; KKLEB CF airway cells viability, ATPlite luminescence, overnight; hits give low values; cells stimulated with P. aeruginosa culture filtrate; activity change (cytotoxicity), % at 5 µM; 360,000 tested, 0.36% active; AID 602141;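 active means corrected activity change at or below -50% at 5 µM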
Active calls of the source: *. This is a sample that favours compounds with a hit; in the whole collection about 4% have one here.

For CCC(CO)Nc1ncnc2c1cnn2-c1ccc(OC)cc1 (configuration not stated) the results were HIF-2a block -136, TROY NFkB inh 39, TWEAK Fn14 block 54*, CF NFkB block -9, Peg3 prom inh -183 and KKLEB tox -2.
`COc1ccc(Cn2nnnc2C(C(C)C)N(Cc2ccco2)Cc2cccs2)cc1` (configuration not stated) gave HIF-2a block 11, TWEAK Fn14 block 80*, CF NFkB block 0, Peg3 prom inh 19 and KKLEB tox 1.
Screening O=C(Nc1cccc2c1CCCC2)c1cc(C2CCCCN2C(=O)c2cccs2)on1 (configuration not stated) returned HIF-2a block 10, TROY NFkB inh 8, TWEAK Fn14 block 6, CF NFkB block -19, Peg3 prom inh 23 and KKLEB tox -4.
`O=C(NCCCNC(=O)c1ccco1)c1ccc(Cl)c(Cl)c1` gave HIF-2a block -4, TROY NFkB inh -26, TWEAK Fn14 block 11, CF NFkB block 5, Peg3 prom inh 53* and KKLEB tox 5.
Screening O=C(Nc1nc(-c2ccc(S(=O)(=O)N3CCOCC3)cc2)cs1)c1ccccc1 returned HIF-2a block -11, TROY NFkB inh 53*, TWEAK Fn14 block 85*, CF NFkB block 5, Peg3 prom inh 27 and KKLEB tox -1.
Screening CCSc1nc(COC(=O)NC)c(COC(=O)NC)n1C returned HIF-2a block -1, TROY NFkB inh 20, TWEAK Fn14 block -7, CF NFkB block 20, Peg3 prom inh 7 and KKLEB tox -9.
`CC12CCC(C(NC(=S)NN)C1=O)C2(C)C` (configuration not stated) gave HIF-2a block 11, TROY NFkB inh -4, TWEAK Fn14 block 4, CF NFkB block 0, Peg3 prom inh 4 and KKLEB tox 0.
O=C(NCc1nc(-c2ccc(C(F)(F)F)cc2)no1)Nc1ccc(OC(F)(F)F)cc1 was read as HIF-2a block 3, TROY NFkB inh 21, TWEAK Fn14 block 45, CF NFkB block 33, Peg3 prom inh 74* and KKLEB tox -29.
Screening COc1ccc2nc(NC(=O)CCNC(=O)c3ccco3)sc2c1 returned HIF-2a block -223, TROY NFkB inh -71, TWEAK Fn14 block -16, CF NFkB block -4, Peg3 prom inh -208 and KKLEB tox 13.
Screening COc1cc(-c2cc(C(=O)Nc3cccc(C(C)=O)c3)c3ccccc3n2)cc(OC)c1OC returned HIF-2a block -1, TROY NFkB inh 9, TWEAK Fn14 block 60*, CF NFkB block 46, Peg3 prom inh 38 and KKLEB tox -9.
For COc1ccc(COC(=O)CCc2cc(OC)c(OC)c(OC)c2)cc1F the results were HIF-2a block 11, TROY NFkB inh 13, TWEAK Fn14 block 13, CF NFkB block -5, Peg3 prom inh 0 and KKLEB tox 0.
For O=C(c1cc(-c2ccc(Cl)cc2Cl)on1)N1CCCC1 the results were HIF-2a block -36, TROY NFkB inh 48, TWEAK Fn14 block 70*, CF NFkB block -5, Peg3 prom inh -61 and KKLEB tox -26.
Screening CNC(=O)/C(C#N)=C/c1cccc(Oc2ccccc2)c1 returned HIF-2a block 13, TROY NFkB inh -80, TWEAK Fn14 block 53*, CF NFkB block 0, Peg3 prom inh -45 and KKLEB tox 4.
COc1cccc(CNC(=O)[C@@H]2CCCN2)c1 was read as HIF-2a block 5, TROY NFkB inh -3 and TWEAK Fn14 block 15.
`CCCCCCCCN1C(=O)[C@H](CC(=O)N2CCOCC2)C[C@@]2(C(=O)OC)CCCCC=C12` gave HIF-2a block 1, TROY NFkB inh 19 and TWEAK Fn14 block 20.
For Cc1cc(C)c(-c2c(O)c3cccc4c3n(c2=O)CCC4)c(C)c1 the results were HIF-2a block 12, TROY NFkB inh 3, TWEAK Fn14 block 56*, CF NFkB block -15, Peg3 prom inh 4 and KKLEB tox 2.
CC(C)CC(=O)/C=C/n1c(=S)oc2ccccc21 was read as HIF-2a block 91*, TROY NFkB inh 15, TWEAK Fn14 block 99*, CF NFkB block 92*, Peg3 prom inh 107* and KKLEB tox -77*.
Screening COc1cccc2c1C(=O)c1c(O)c3c(c(O)c1C2=O)CC(O)(C(C)=O)CC3OC1CC(N(C)C)C(O)C(C)O1 (configuration not stated) returned HIF-2a block 14, TROY NFkB inh 61*, TWEAK Fn14 block 98*, CF NFkB block 77*, Peg3 prom inh 98* and KKLEB tox -42.
COc1cc(C(=O)N2CCCCC2c2cc(C(=O)Nc3ccccc3)no2)cc(OC)c1C (configuration not stated) was read as HIF-2a block 7, TROY NFkB inh 12, TWEAK Fn14 block 12, CF NFkB block -4, Peg3 prom inh 8 and KKLEB tox 3.
COc1cc(C)ccc1S(=O)(=O)NC(=O)C1(C)CCN1C(=O)c1ccc(C2CCCCC2)cc1 (configuration not stated) was read as HIF-2a block 8, TROY NFkB inh -10, TWEAK Fn14 block 5, CF NFkB block -23, Peg3 prom inh -3 and KKLEB tox 7.
COC(=O)c1cc(F)c(-n2cncn2)c(F)c1 was read as HIF-2a block 9, TROY NFkB inh 18, TWEAK Fn14 block 22, CF NFkB block -4, Peg3 prom inh 20 and KKLEB tox -5.
For COC(=O)C[C@H]1C[C@H]2c3cc(NC(=O)Cc4ccncc4)ccc3O[C@H]2[C@@H](CO)O1 the results were HIF-2a block -5, TROY NFkB inh 0, TWEAK Fn14 block 4, CF NFkB block -8, Peg3 prom inh -2 and KKLEB tox 5.
For Nc1ccc(S(=O)(=O)Nc2nccs2)cc1N=Nc1ccccc1[N+](=O)[O-] the results were HIF-2a block -56, TROY NFkB inh -19, TWEAK Fn14 block -12, CF NFkB block 18, Peg3 prom inh -20 and KKLEB tox 6.
Screening CCC(CO)Nc1ncnc2c1cnn2-c1ccc(Cl)cc1 (configuration not stated) returned HIF-2a block -111, TROY NFkB inh 73*, TWEAK Fn14 block 68*, CF NFkB block -17, Peg3 prom inh -130 and KKLEB tox -9.
For CCC(C)(C)NC(=O)C(c1ccc(OC)cc1)N(C(=O)CCC(=O)Nc1cc(C)on1)c1ccccc1OC (configuration not stated) the results were HIF-2a block 13, TROY NFkB inh 11, TWEAK Fn14 block 57*, CF NFkB block -6, Peg3 prom inh 21 and KKLEB tox 23.
`COC(=O)CSc1nc(N)c2c3c(sc2n1)C(c1ccccc1)SC(c1ccccc1)C3` (configuration not stated) gave HIF-2a block 88*, TROY NFkB inh 47, TWEAK Fn14 block 11, CF NFkB block -44, Peg3 prom inh 47 and KKLEB tox 14.
Screening CCCN1CCN(CC(=O)Nc2nnc(CC)s2)CC1 returned HIF-2a block 18, TROY NFkB inh 23, TWEAK Fn14 block -4, CF NFkB block 10, Peg3 prom inh 5 and KKLEB tox -3.
